Here are results for 40 compounds from PubChem BioAssay.

Calls of active or inactive are those of the source. No rule for the calls is given here.

The target of the assay is Pantothenate synthetase (Mycobacterium tuberculosis (strain ATCC 25618 / H37Rv)) (UniProt P9WIL5). As to the kind of experiment: Recombinant Mtb pantothenate synthetase (PanC) inhibitors, coupled enzyme, confirmatory (AID 375).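 Also: 0% = full reaction with vehicle and 100% = no enzyme background.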 To be noted: coupled enzyme assay; at 10 µM, hits give high values.
Chain of Pantothenate synthetase (Mycobacterium tuberculosis (strain ATCC 25618 / H37Rv)) (P9WIL5 whole entry, looked up): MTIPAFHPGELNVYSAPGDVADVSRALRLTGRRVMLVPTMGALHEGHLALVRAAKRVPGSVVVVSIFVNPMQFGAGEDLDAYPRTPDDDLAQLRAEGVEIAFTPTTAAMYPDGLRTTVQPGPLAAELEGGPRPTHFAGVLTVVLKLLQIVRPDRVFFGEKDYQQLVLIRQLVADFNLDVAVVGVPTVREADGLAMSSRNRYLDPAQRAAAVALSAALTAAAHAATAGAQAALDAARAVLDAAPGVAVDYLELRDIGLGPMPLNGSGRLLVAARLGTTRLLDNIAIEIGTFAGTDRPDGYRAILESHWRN
Consider `COc1ccc2[nH]c(=O)c(CN(CCO)S(=O)(=O)c3ccc4c(c3)OCCO4)cc2c1`, for which the inhibition was 0% (inactive).
Turning to `CS(=O)(=O)c1ncc(Cl)c(C(=O)Nc2ccc(N3CCOCC3)cc2)n1`, the inhibition was 2% (inactive).
In the case of `CC(=O)N1CCc2cc(S(=O)(=O)NC(CC(C)C)C(=O)N3CCn4c3nc3ccccc34)ccc21` (stereo not given) it was 0% (inactive).
The value for `CCN1CCN(C(=O)c2ccc3c(=O)n(C4CCCC4)c(=S)[nH]c3c2)CC1` was 0% (inactive); that for `CCn1cc(/C=C(/C#N)S(=O)(=O)c2ccccc2)cn1` was 2% (inactive); that for `O=c1[nH]c(/C(=N\O)c2ccccc2)no1` was 0% (inactive).
In the case of `CCOC(=O)CC(C#N)c1cn(C)c2ccccc12` (stereo not given), the inhibition was 4% (inactive).
In the case of `C=CCOc1ccc(CN(C)CC(=O)N(CC(C)C)c2c(N)n(CC(C)C)c(=O)[nH]c2=O)cc1` it was 0% (inactive); in that of `Cn1c(CN2CCCCC2)nc2cc(NC(=O)c3ccccc3)ccc21`, 0% (inactive); in that of `O=C(NCc1ccco1)c1cnc2n(c1=O)CCS2`, 0% (inactive).
For the compound `CCOc1ccc(NC(=O)CSc2nnnn2CC(=O)O)cc1`, the inhibition was 0% (inactive).
In the case of `CCNC(=O)CC1C(=O)N(c2ccc(F)cc2)C(=O)N1CCC(C)C` (stereo not given) it was 0% (inactive); in that of `COC(=O)c1cc(=O)nc2sc(-c3cccs3)nn12`, 8% (inactive); in that of `COc1ccc(-n2c(SCC#N)nc3ccccc3c2=O)cc1`, 1% (inactive).
As for `O=C(NCC(F)(F)F)Nc1cccnc1`, the inhibition was 7% (inactive).
For `COc1ccc(-n2c(Cc3cccn3C)nnc2SCC(=O)Nc2ccc(Cl)cc2)cc1`, the inhibition was 0% (inactive).
In the case of `CCN(CC)CCCNC(=O)c1nn(-c2ccc(OC)cc2OC)c(=O)c2ccccc12` it was 0% (inactive).
Regarding `CCN(CC)C(=O)CSc1nnc([C@@H](N)Cc2ccccc2)o1`, the inhibition is 0% (inactive).
The value for `CCOc1ccc(S(=O)(=O)Nc2ccccc2C(=O)Nc2ccccc2N2CCOCC2)cc1` was 1% (inactive); that for `COc1ccc(C(=O)Nc2ccc(Cl)c(Cl)c2)c(OC)n1` was 0% (inactive).
The value for `O=C(CN(Cc1ccc(F)cc1)C(=O)c1ccco1)NCc1ccc(F)cc1` was 0% (inactive); that for `CC(Oc1ccccc1)C(=O)NC1CCN(Cc2ccccc2)CC1` (stereo not given) was 7% (inactive).
In the case of `CC(C(=O)c1ccccc1)n1cnc2ccccc2c1=O` (stereo not given) it was 9% (inactive).
For the compound `CSc1ccccc1NC(=O)CN(c1ccccc1)S(=O)(=O)N(C)C`, the inhibition was 3% (inactive).
Turning to `O=C(O)CCn1c(SCc2ccccc2)nc2ccccc21`, the inhibition is 0% (inactive).
In the case of `Cc1ccc(-n2ncc3c(N4CCN(c5ccccc5)CC4)ncnc32)c(C)c1` it was 0% (inactive); in that of `CCOC(=O)C1=C(C)Nc2ncnn2C1c1cc(OC)ccc1OC` (stereo not given), 0% (inactive); in that of `CCN(CC)S(=O)(=O)c1ccc(NC(=O)Cn2cnc3ccccc3c2=O)cc1`, 0% (inactive).
For the compound `COc1ccccc1NC(=O)c1ccc(COc2ccccc2OC)o1`, the inhibition was 0% (inactive).
The value for `CCCCSc1nc(CCC)cc(=O)[nH]1` was 0% (inactive); that for `COc1cccc(Cn2c(-c3nonc3N)nc3ccccc32)c1` was 0% (inactive).
In the case of `O=C(Nc1ccc(Cl)cc1)C1CC=CCC1C(=O)OCC(F)(F)C(F)F` (stereo not given) it was 0% (inactive); in that of `CC(C)CCNC(=O)Cn1c(NCCC(C)C)nc2c1c(=O)n(C)c(=O)n2C`, 0% (inactive); in that of `COC(=O)c1ccc2c(=O)n(Cc3ccco3)c(SCC(=O)Nc3ccc(C)c(Cl)c3)nc2c1`, 2% (inactive).
The value for `COc1ccc(C(CNC(=O)CN2C(=O)NC3(CC(C)CC(C)(C)C3)C2=O)N2CCOCC2)cc1` (stereo not given) was 4% (inactive); that for `NC(=O)C1(N2CCCCC2)CCN(CC(=O)Nc2cc(Cl)ccc2Cl)CC1` was 3% (inactive); that for `O=C(OCCN=C1NS(=O)(=O)c2ccccc21)C1CC(=O)N(c2ccc(Cl)cc2)C1` (stereo not given) was 0% (inactive).
As for `CCCn1cnc2c(c1=O)c1nc3ccccc3nc1n2Cc1ccccc1OC`, the inhibition was 0% (inactive).
Turning to `Cn1c(/C=N/n2cnnc2)nc2ccccc21`, the inhibition is 2% (inactive).
`O=C1OCCC1Sc1ncnc2sccc12` (stereo not given): the inhibition is 0% (inactive).
